# Counter-ions that a name gives are not always drawn.
# How the values were obtained:
# U-2932 [1] = experiment: growth inhibition by drug alone (1 - RLU/untreated control) (fraction); higher = stronger inhibition; settings: 177Lu-lilotomab satetraxetan 0 ug/ml
# Outline: (§1)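 Plates pre-printed with the Selleck Cambridge Cancer Compound library at 10/100 nM (RIVA) or 10/1,000 nM (U-2932) received 3,000 cells/well. These cells had been washed after 18 h untreated or with a radiolabelled anti-CD37 antibody conjugate (~600 MBq/mg; 0.5 µg/ml RIVA, 1 µg/ml U-2932). Growth inhibition was obtained from RealTime-Glo luminescence in relation to untreated no-drug wells. Each daily read from day 3, taken after 1 h at 37°C, was converted as 1 − RLU/mean of 48 such wells per plate.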
# RIVA [2] = experiment: as above; settings: 177Lu-lilotomab satetraxetan 0 ug/ml
# Outline: as §1
# U-2932 [3] = experiment: growth inhibition by drug plus 177Lu-lilotomab satetraxetan (1 - RLU/untreated control) (fraction); higher = stronger inhibition; settings: 177Lu-lilotomab satetraxetan 1 ug/ml
# Outline: as §1
# RIVA [4] = experiment: as above; settings: 177Lu-lilotomab satetraxetan 0.5 ug/ml
# Outline: as §1
Compound,"growth inhibition by drug alone (U-2932 [1]; 10 nM, time (day): 3)","growth inhibition by drug alone (U-2932 [1]; 10 nM, time (day): 4)","growth inhibition by drug alone (U-2932 [1]; 10 nM, time (day): 5)","growth inhibition by drug alone (U-2932 [1]; 10 nM, time (day): 6)","growth inhibition by drug alone (U-2932 [1]; 1000 nM, time (day): 3)","growth inhibition by drug alone (U-2932 [1]; 1000 nM, time (day): 4)","growth inhibition by drug alone (U-2932 [1]; 1000 nM, time (day): 5)","growth inhibition by drug alone (U-2932 [1]; 1000 nM, time (day): 6)","growth inhibition by drug alone (RIVA [2]; 10 nM, time (day): 3)","growth inhibition by drug alone (RIVA [2]; 10 nM, time (day): 4)","growth inhibition by drug alone (RIVA [2]; 10 nM, time (day): 5)","growth inhibition by drug alone (RIVA [2]; 10 nM, time (day): 6)","growth inhibition by drug alone (RIVA [2]; 100 nM, time (day): 3)","growth inhibition by drug alone (RIVA [2]; 100 nM, time (day): 4)","growth inhibition by drug alone (RIVA [2]; 100 nM, time (day): 5)","growth inhibition by drug alone (RIVA [2]; 100 nM, time (day): 6)","growth inhibition by drug plus 177Lu-lilotomab satetraxetan (U-2932 [3]; 10 nM, time (day): 3)","growth inhibition by drug plus 177Lu-lilotomab satetraxetan (U-2932 [3]; 10 nM, time (day): 4)","growth inhibition by drug plus 177Lu-lilotomab satetraxetan (U-2932 [3]; 10 nM, time (day): 5)","growth inhibition by drug plus 177Lu-lilotomab satetraxetan (U-2932 [3]; 10 nM, time (day): 6)","growth inhibition by drug plus 177Lu-lilotomab satetraxetan (U-2932 [3]; 1000 nM, time (day): 3)","growth inhibition by drug plus 177Lu-lilotomab satetraxetan (U-2932 [3]; 1000 nM, time (day): 4)","growth inhibition by drug plus 177Lu-lilotomab satetraxetan (U-2932 [3]; 1000 nM, time (day): 5)","growth inhibition by drug plus 177Lu-lilotomab satetraxetan (U-2932 [3]; 1000 nM, time (day): 6)","growth inhibition by drug plus 177Lu-lilotomab satetraxetan (RIVA [4]; 10 nM, time (day): 3)","growth inhibition by drug plus 177Lu-lilotomab satetraxetan (RIVA [4]; 10 nM, time (day): 4)","growth inhibition by drug plus 177Lu-lilotomab satetraxetan (RIVA [4]; 10 nM, time (day): 5)","growth inhibition by drug plus 177Lu-lilotomab satetraxetan (RIVA [4]; 10 nM, time (day): 6)","growth inhibition by drug plus 177Lu-lilotomab satetraxetan (RIVA [4]; 100 nM, time (day): 3)","growth inhibition by drug plus 177Lu-lilotomab satetraxetan (RIVA [4]; 100 nM, time (day): 4)","growth inhibition by drug plus 177Lu-lilotomab satetraxetan (RIVA [4]; 100 nM, time (day): 5)","growth inhibition by drug plus 177Lu-lilotomab satetraxetan (RIVA [4]; 100 nM, time (day): 6)"
c1ccc2c(CCNc3ccc(Nc4ccncc4)cc3)c[nH]c2c1,0.0584,0.057,0.0439,-0.174,0.0747,0.114,0.115,-0.0134,-0.0529,-0.0355,-0.189,-0.337,-0.226,-0.135,-0.248,-0.272,0.0442,0.058,0.101,0.125,0.0679,0.191,0.21,0.292,0.249,0.475,0.497,0.5,0.12,0.259,0.278,0.294
CC(C)[C@H](C(=O)Nc1ccc(C(=O)NO)cc1)c1ccccc1,0.0244,0.00418,-0.0183,-0.000531,0.96,0.964,0.973,0.98,-0.0258,-0.0463,-0.0451,-0.103,0.935,0.907,0.897,0.884,0.037,0.0315,0.0282,0.152,0.961,0.969,0.978,0.985,0.524,0.584,0.602,0.599,0.939,0.934,0.937,0.94
O=C1NC(=O)/C(=C\c2cccc(C(F)(F)F)c2)S1,-0.0629,-0.0752,-0.145,-0.158,-0.0663,-0.0763,-0.118,-0.219,-0.238,-0.269,-0.325,-0.41,-0.524,-0.503,-0.514,-0.584,-0.0851,-0.0351,0.0122,0.101,-0.0652,-0.0183,0.0099,0.134,0.418,0.47,0.492,0.508,0.391,0.456,0.458,0.45
Nc1nc2[nH]cc(CCc3ccc(C(=O)N[C@@H](CCC(=O)O)C(=O)O)cc3)c2c(=O)[nH]1 [Pemetrexed],-0.0147,-0.0188,-0.0965,-0.27,0.905,0.948,0.965,0.974,-0.121,-0.198,-0.281,-0.489,-0.293,-0.377,-0.377,-0.54,-0.058,-0.0226,0.000411,0.0568,0.893,0.951,0.97,0.979,0.279,0.458,0.483,0.497,0.325,0.44,0.436,0.408
CC(=O)O[C@]1(C(C)=O)CC[C@H]2[C@@H]3C=C(C)C4=CC(=O)CC[C@]4(C)[C@H]3CC[C@@]21C [Megestrol Acetate],0.119,0.0962,0.0591,0.00317,0.0742,0.112,0.0515,-0.0501,-0.0198,-0.0102,-0.107,-0.454,0.0472,0.023,-0.0299,-0.147,0.0333,0.104,0.0868,0.12,0.044,0.137,0.0953,0.163,0.408,0.529,0.546,0.551,0.497,0.522,0.525,0.508
COc1ccc(/C=C\c2cc(OC)c(OC)c(OC)c2)cc1O [Combretastatin A4],0.967,0.973,0.979,0.983,0.965,0.975,0.981,0.985,0.953,0.965,0.971,0.975,0.924,0.936,0.954,0.964,0.971,0.978,0.983,0.986,0.965,0.979,0.985,0.988,0.964,0.976,0.98,0.984,0.936,0.949,0.963,0.971
CCOc1cc2ncc(C#N)c(Nc3ccc(F)c(Cl)c3)c2cc1NC(=O)/C=C/CN(C)C [Pelitinib (EKB-569)],-0.0434,-0.0318,-0.0741,-0.211,0.227,0.204,0.154,0.148,-0.202,-0.214,-0.259,-0.439,-0.558,-0.51,-0.627,-0.809,-0.0948,-0.0187,-0.0319,-0.0653,0.276,0.3,0.292,0.357,0.334,0.432,0.448,0.476,0.182,0.368,0.372,0.405
CC[C@@H]1C(=O)N(C)c2cnc(Nc3ccc(C(=O)NC4CCN(C)CC4)cc3OC)nc2N1C1CCCC1,0.821,0.844,0.867,0.907,0.953,0.973,0.981,0.984,0.903,0.895,0.9,0.908,0.937,0.955,0.964,0.968,0.814,0.856,0.903,0.941,0.938,0.957,0.97,0.982,0.93,0.959,0.97,0.978,0.918,0.956,0.969,0.976
Cc1ccc(C(=O)N(CCCN)[C@@H](c2oc3cc(Cl)ccc3c(=O)c2Cc2ccccc2)C(C)C)cc1,0.962,0.968,0.974,0.977,0.962,0.97,0.976,0.98,0.945,0.955,0.965,0.967,0.918,0.938,0.95,0.957,0.964,0.974,0.981,0.984,0.968,0.976,0.982,0.985,0.963,0.976,0.981,0.985,0.953,0.973,0.979,0.981
O=c1[nH]nc(Sc2ncc([N+](=O)[O-])s2)n1-c1ccc2c(c1)OCCO2,-0.0286,-0.0355,-0.112,-0.247,-0.00347,0.024,-0.0622,-0.12,0.00609,-0.0273,-0.0872,-0.35,-0.0796,-0.0567,-0.0833,-0.162,0.0134,0.0456,0.0435,0.142,0.369,0.406,0.362,0.409,0.41,0.525,0.54,0.553,0.424,0.457,0.468,0.445
OCCn1cc(-c2cnc3nnn(Cc4ccc5ncccc5c4)c3n2)cn1,0.0403,0.00489,-0.0584,-0.156,-0.178,-0.0659,-0.175,-0.214,0.0383,0.00592,-0.0414,-0.165,-0.319,-0.278,-0.299,-0.402,-0.0346,0.043,0.0857,0.105,0.0296,0.08,0.0788,0.176,0.521,0.575,0.599,0.603,0.384,0.474,0.467,0.46
C[C@]12CC[C@@H]3c4ccc(O)cc4CC[C@H]3[C@@H]1CC[C@@H]2O [Estradiol],0.0973,0.0727,-0.00691,-0.0255,0.0487,0.0434,-0.00409,-0.0239,0.262,0.163,0.098,-0.022,0.0522,0.0345,-0.0106,-0.0996,0.0604,0.113,0.146,0.26,0.0789,0.106,0.106,0.215,0.509,0.574,0.594,0.601,0.584,0.611,0.607,0.585
O=C(c1ccc(OCCN2CCCCC2)cc1)c1c(-c2ccc(O)cc2)sc2cc(O)ccc12 [Evista (Raloxifene Hydrochloride)],0.0697,0.04,-0.0859,-0.131,-0.0629,-0.0257,-0.102,-0.132,0.0573,-0.0405,-0.151,-0.472,-0.0542,-0.0819,-0.167,-0.432,-0.0103,0.0219,0.0239,0.0818,-0.103,0.0136,-0.0473,-0.104,0.368,0.48,0.511,0.525,0.425,0.482,0.477,0.447
"Cc1c(C(=O)Nc2ccc(N3C[C@@H](C)O[C@@H](C)C3)nc2)cccc1-c1ccc(OC(F)(F)F)cc1 [LDE225 (NVP-LDE225, Erismodegib)]",0.0297,0.0258,-0.0417,-0.121,-0.0141,0.0478,0.023,-0.177,-0.0165,-0.00347,-0.0773,-0.419,-0.213,-0.137,-0.143,-0.258,0.00969,0.0196,0.033,0.15,-0.0204,0.153,0.159,0.189,0.366,0.504,0.517,0.547,0.384,0.483,0.482,0.47
